According to PubChem BioAssay:
Inconclusive results are not listed. Activity calls are given as the source filed them. No rule for the calls is given here.

Experiments:
[1] = target: L-lactate dehydrogenase (Plasmodium falciparum (isolate CDC / Honduras)) (UniProt Q27743); experiment: PfLDH activity inhibition – cell lysate, 3D7 strain, counter-screen for P. falciparum growth inhibition project (AID 2304);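 also: 0% = vehicle and 100% = reference inhibitor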; conditions: P. falciparum 3D7 crude extract, LDH APAD/NBT absorbance; at 2 µM; stronger effect = higher value
Chain of L-lactate dehydrogenase (Plasmodium falciparum (isolate CDC / Honduras)) (Q27743 whole entry, looked up): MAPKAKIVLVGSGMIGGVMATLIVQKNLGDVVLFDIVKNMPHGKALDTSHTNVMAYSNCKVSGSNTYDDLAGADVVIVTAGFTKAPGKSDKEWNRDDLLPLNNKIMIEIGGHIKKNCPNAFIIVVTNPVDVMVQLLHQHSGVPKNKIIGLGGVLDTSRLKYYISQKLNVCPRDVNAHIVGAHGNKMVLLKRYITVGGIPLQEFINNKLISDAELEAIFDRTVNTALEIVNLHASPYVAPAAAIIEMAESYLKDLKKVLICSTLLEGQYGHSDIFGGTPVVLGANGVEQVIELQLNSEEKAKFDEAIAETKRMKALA

[2] = inhibition of 3D7 malaria parasite growth – strain 3D7 (AID 2306);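 also: 0% = DMSO wells and 100% = chloroquine plus artemisinin control wells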; conditions: P. falciparum 3D7 erythrocytic growth, LDH absorbance, 72 h; at 2 µM; stronger effect = higher value
[3] = rescue of PC12 cells from polyQ htt toxicity – LDH release (AID 1610); conditions: PC12 mutant huntingtin toxicity, final LDH at 4 uM, stronger effect = lower value

| SMILES | inhibition [1] | growth inhibition [2] | normalised LDH release [3] |
| --- | --- | --- | --- |
| COc1cc(Cc2cnc(N)nc2N)cc(OC)c1OC | 3% (inactive) | 88% (active) | – |
| CC(C)(C)c1ccc(C(O)CCCN2CCC(C(O)(c3ccccc3)c3ccccc3)CC2)cc1 (stereo not drawn) | – | – | 1 |
